Test results: the supplement of paper PMC5662767
Counter-ions that a name gives are not always drawn.

System: Drosophila S2 cl14 SmoIP sensor cells
Experiment: normalized SmoIP GFP fluorescence (untreated unstimulated = 0%, untreated Hh-stimulated = 100%); higher = more Smo activation sensor fluorescence
Details: stimulation: mock conditioned medium (-Hh); compound concentration: 2 uM; 24 h
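Also: flow cytometry read-out as median GFP intensity of gated cells, compounds added 30 min before Hh-conditioned or mock medium, mock-treated cells serving as unstimulated baseline.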

SMILES | normalized SmoIP GFP fluorescence
COc1cc(-n2c(=S)[nH]c3ccccc3c2=O)c(Cl)cc1Cl [mdivi-1] | -1.34%
CNCC(O)c1ccc(O)cc1 (stereo not drawn) [synephrine-hcl] | -9.85%
CN1CCc2cc3c(cc2[C@H]1[C@@H]1OC(=O)c2c1ccc1c2OCO1)OCO3 [bicuculline] | -3.9%
